hgDAF12 agonist: activates the H. glycines DAF-12 receptor ligand-binding domain | HEK293 GAL4-hgDAF12 UAS-luciferase reporter, agonist luminescence; normalized to butyrate control | activation, % at 6.8 µM | 1.8% of 370,000 active | AID 687014;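 active = activation above a cutoff set at the mean of all screened compounds plus 3 SD, cut at about 10% in these data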;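 note: 0% = DMSO wells and 100% = sodium butyrate wells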
ssDAF12 agonist: S. stercoralis DAF-12 activation, primary screen; 1% of 370,000 active; HEK293 ssDAF-12/GRIP1 lit1-tk-luc reporter, luminescence; % of 3 µM dafachronic acid response; activation, % at 6.8 µM; AID 652126;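 active = activation above the mean over all tested compounds plus 3 SD, cut at about 0.9% in these data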;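 note: 0% = DMSO-only wells and 100% = 3 µM delta7-dafachronic acid wells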
hcDAF-12 act: activators of H. contortus DAF-12 nuclear receptor; HEK293 hcDAF-12 lit1-tk-luc reporter, luminescence; 0% DMSO, 100% Δ7-dafachronic acid; activation, % at 6.8 µM; 1.4% of 370,000 active; AID 652067;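 active = activation above the mean of all tested compounds plus 3 SD, cut at about 5.5% in these data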;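 note: 100% = response to 3 µM Δ7-dafachronic acid high control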
DAX1 inh-1: DAX1 (NR0B1) inhibition, primary screen | HEK293T StAR-luciferase reporter, SF-1/DAX-1 repression relief | inhibition, % at 6.8 µM | 1.1% of 370,000 active | AID 652010;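 active = inhibition above the mean over all tested compounds plus 3 SD, cut at about 3.6% in these data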;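 note: 0% = DAX-1 cells with DMSO and 100% = cells lacking DAX-1 with DMSO; higher inhibition means more luminescence from relief of DAX-1 repression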
DAX1 inh-2: NR0B1 (DAX1) inhibition | P51843 | HEK293 Gal4-DAX1 luciferase reporter, luminescence | inhibition, % at 6.75 µM | 0.99% of 340,000 active;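 active = inhibition above the mean over all tested compounds plus 3 SD, cut at about 4.2% in these data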;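 note: 0% = DAX1-transfected cells with DMSO and 100% = empty-vector control cells with DMSO; inhibition shows as a rise in luminescence from relieved DAX1 repression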
Target sequence (P51843 207-470 limits assumed): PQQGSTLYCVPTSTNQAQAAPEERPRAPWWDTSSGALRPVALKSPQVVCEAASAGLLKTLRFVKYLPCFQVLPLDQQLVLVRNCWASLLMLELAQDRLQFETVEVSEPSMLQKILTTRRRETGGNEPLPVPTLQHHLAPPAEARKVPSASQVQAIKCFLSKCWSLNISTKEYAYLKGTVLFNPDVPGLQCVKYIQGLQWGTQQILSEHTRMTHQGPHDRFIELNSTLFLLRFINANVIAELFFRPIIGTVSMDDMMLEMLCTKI
Active calls of the source: *; x = no result given. Compounds with a hit are over-represented: about 4.1% of the library has one in this group of screens.

SMILES	hgDAF12 agonist	ssDAF12 agonist	hcDAF-12 act	DAX1 inh-1	DAX1 inh-2
Cc1cc(=O)nc2c3ccccc3n(CC(=O)NCCCN3CCCC3=O)n12	3	0	6.0*	1	1
Nn1c(SCC(=O)Nc2cc(C(F)(F)F)ccc2Cl)nnc1-c1n[nH]c2c1CCC2	2	-1	-2	-1	x
O=C(CSc1nnc(-c2ccc(Cl)cc2)n1Cc1ccco1)Nc1ccc(S(=O)(=O)Nc2nccs2)cc1	1	-1	1	0	x
COc1ccc(/C=N/NC(=O)c2ccc3c(c2)OCO3)cc1	3	-1	0	0	1
O=C(O)CCCNC(=O)CCn1nnc2ccccc2c1=O	0	-2	-1	1	2
C[C@H]1CN(C(=O)OC(C)(C)C)CCN1c1ccc(Br)c(C#N)c1	-2	-2	-2	-2	x
O=C(/C=C/c1ccc2c(c1)OCO2)c1ccc[nH]1	11*	0	3	2	3
Cc1cc(-c2ccc(Cl)cc2)n2nc(C)cc2n1	1	-1	1	0	0
CC(=O)Nc1ccc(C(=O)COC(=O)c2c(C)noc2C)c(F)c1	1	-2	-1	1	-1
COC(=O)C1=C(C)N(Cc2ccccc2C(F)(F)F)C(=NCc2cc(OC)c(OC)c(OC)c2)NC1c1cccc(Cl)c1 (configuration not stated)	0	-1	-1	-1	x
Cc1ccc(Cl)cc1N1CCN(C(=O)c2cc3c(=O)n(C)c4ccccc4c3n2C)CC1	-1	-1	-2	0	-1
Clc1ccc2nc(-c3ccc(Cl)nc3)[nH]c2c1	12*	0	3	0	3
N/C(=N/OC(=O)c1ccccc1Cl)c1nonc1N	12*	-1	0	1	3
c1ccc2occc2c1	0	-1	2	0	4.3*
CC(C)(C)OC(=O)N/N=C/c1cccc([N+](=O)[O-])c1	11*	0	4	4.4*	2
Cc1ccc2c3c(c(SCC(=O)Nc4nonc4C)nc2c1)CCCC3	11*	-1	-1	0	1
CN(/N=C/c1cccnc1)c1cnn(-c2ccc(F)c(Cl)c2)c(=O)c1Cl	0	-1	0	0	1
COc1ccc(NC(=O)COC(=O)CC2CCCC2)cc1	3	1.2*	-1	-1	0
Cc1ccc(CNC(=O)[C@@H](Cc2ccccc2)NC(=O)[C@H]2O[C@@H](n3ccc(N)nc3=O)[C@H](O)[C@@H]2O)o1	2	-1	-1	1	x
CCc1ccc(NC(=O)c2cc(C)no2)cc1	5	-1	1	0	4.4*
Cc1nc2ccc(NC(=O)c3ccc(Cl)s3)cc2s1	9	0	0	4.1*	4.9*
CC(=O)C1=C(C)N(c2ccccc2)C(=O)C1(NS(=O)(=O)c1ccc(N)cc1)C(F)(F)F (configuration not stated)	3	1.5*	5.6*	1	1
COc1ccc(CNC(=O)C2CCNCC2)cc1	1	-1	-1	0	1
Cc1ccc(CN2CCCCC(NC(=O)c3ccc(N(C)C)cc3)C2=O)cc1 (configuration not stated)	5	-1	-2	1	x
O=S1(=O)c2ccc(N3CCCC3)cc2Oc2ccccc2CN1Cc1cn(Cc2cccc(C(F)(F)F)c2)nn1	-2	-2	-2	0	x
SMILES	hgDAF12 agonist	ssDAF12 agonist	hcDAF-12 act	DAX1 inh-1	DAX1 inh-2
CCN(C(=O)C1CCN(c2ncccn2)CC1)c1ccccc1	-2	-2	0	0	x
CC(C)CN(CC(C)C)c1nnc(N)s1	-2	-1	-2	0	5.9*
O=S(=O)(c1ccc(OC(F)(F)F)cc1)N1CCCC(N2CCOCC2)C1 (configuration not stated)	2	-1	0	0	4.6*
CCCc1c(-c2cccc(Br)c2)ncn1CCc1ccccc1OC	-1	-2	-3	-1	x
CC(=O)N1CCc2cc(NC(=O)c3ccc(C)cc3)ccc21	11*	-1	2	2	-1
CCCCN1C(=O)C(O)=C(C(C)=O)C1c1ccccc1 (configuration not stated)	x	x	x	x	-1
O=C(CSc1ncccc1-c1nc2ccccc2[nH]1)NCc1ccco1	1	0	2	0	-1
Cn1nccc1C(=O)N1CCc2c([nH]c3ccccc23)C1c1ccc(F)cc1 (configuration not stated)	1	1.0*	1	0	0
COC(=O)CSc1nc(C)c2c(n1)CCCC2	0	-1	-1	1	4.6*
Cc1nn(C)cc1NC(=O)C[C@H]1CC[C@H]2[C@@H](COc3ccc(NC(=O)Nc4ccccc4)cc3C(=O)N2C)O1	1	0	2	1	x
Cc1ccc(C(=O)Nc2nc(=O)n(C)s2)cc1	6	-1	5	1	5.6*
C=CCNc1cccc2c1S(=O)(=O)N[C@@H](Cc1ccccc1)CO2	2	-2	1	-2	x
NC1=NS(=O)(=O)Nc2ccccc21	1	-2	-2	x	x
CS(=O)(=O)NNC(=O)c1csc(Cc2c(Cl)sc3ccc(Cl)cc23)n1	1	-1	-1	0	4.6*
O=C(O)c1[nH]c2ccccc2c1C(c1ccccc1)c1c(C(=O)O)[nH]c2ccccc12	4	-1	3	1	0
CC1CCCCC1N(C(=O)c1cc(C2CC2)on1)C1CCCCC1 (configuration not stated)	12*	-1	-1	0	x
O=C1CCCCC1Sc1nnc(Nc2ccccc2)s1 (configuration not stated)	11*	-1	1	2	4
O=C(NCCc1c[nH]c2ccccc12)OCc1cn(-c2ccc(F)cc2)nn1	2	-1	0	-1	x
COc1ccc2cc(CCOC3CCCCO3)ncc2c1 (configuration not stated)	9	0	6.5*	2	2
NC(=S)c1ccc(OCCCc2ccccc2)cc1	12*	-1	2	1	3
CC(C)C[C@H]1COc2cccc(N3CCSCC3)c2S(=O)(=O)N1C	0	-1	-2	0	x
Fc1ccc(CSc2nncn2NCc2ccccc2)cc1	0	-2	1	0	6.9*
O=C(Nc1nc2ccc(F)cc2s1)Oc1ccccc1	2	0	6.5*	0	0
O=C(Cc1ccccc1)Nc1nnc(-c2cccnc2)s1	0	-1	0	0	x
O=C(NCCc1c[nH]c2ccccc12)c1cc([N+](=O)[O-])cc([N+](=O)[O-])c1	-1	0.9*	5	0	-1
